The campaign covered roughly 300,000 compounds. About 22,000 (7.3%) were called active. Not shown: some 2% with an inconclusive outcome. This is one part of a sample in which actives are shown more often than they occur. Values without a mark were called inactive. No stated cut-off is given here; in the data, active means activity score below about -60%; inconclusive means mostly about -28% to -61%; inactive means positive scores.
test: Activators working through SNCA 5'UTR binding (MLPCN) (AID 1814); details: alpha-synuclein 5'UTR reporter, activators screen; active compounds read low; tested at 7.5 µM

SMILES	activity score
COc1ccc(C2Nc3ccccc3C(=O)N2c2ccc(Cl)cc2)cc1Cn1cc([N+](=O)[O-])cn1 (stereo not drawn)	-111% (active)
COc1ccccc1NC(=O)C1=C(C)Nc2nc3ccccc3n2C1c1cccs1 (stereo not drawn)	106%
Cc1nnc(N/N=C/c2ccccn2)[nH]c1=O	117%
COc1ccc2nc(Nc3nc(-c4ccncc4)cs3)sc2c1	-122% (active)
Nc1cccc(CCc2nc3ccccc3[nH]2)c1	-77.9% (active)
Brc1ccc2c(c1)[C@H]1OCC[C@H]1[C@@H](c1cccs1)N2	72.2%
N#CC1=C(N)Oc2cc(O)ccc2C1C1CCCCC1 (stereo not drawn)	-65.6% (active)
CC(=O)Nc1ccc(/C=N/NC(=O)c2cccs2)cc1	-159% (active)
COC(=O)CCC(=O)N1CCCC(CO)(Cc2ccccc2)C1 (stereo not drawn)	-124% (active)
COc1ccc2nc(NC(=O)c3ccc(Br)s3)sc2c1	-209% (active)
COc1ccc(OC)c(/C(C)=N\NC(=O)c2cc3cc(Cl)ccc3n2C)c1	-215% (active)
CCOc1ccc2nc(N(CCCN(C)C)C(=O)c3ccc(C(=O)c4ccccc4)cc3)sc2c1	90.2%
Cc1cccc(NC(=O)COc2ccc(Br)cc2C)n1	-210% (active)
CC(=O)Nc1ccc(NC(=O)CN2CCCC(C)C2)c(Cl)c1 (stereo not drawn)	-105% (active)
S=c1nc(C23CC4CC(CC(C4)C2)C3)nc2sccn12	-162% (active)
COc1cc2ccccc2cc1C(=O)Nc1ccncc1	-70.2% (active)
CC(=O)Nc1cccc(-c2csc(Nc3cccc(C)n3)n2)c1	-234% (active)
CC(C)(C)c1ccc(NC(=O)NCc2ccco2)cc1	-123% (active)
CC(=O)c1sc(N/N=C/c2ccc(C(C)C)cc2)nc1C	-149% (active)
Fc1ccc2nc(Nc3nc4c(s3)CCCC4)sc2c1	-206% (active)
COc1ccc(C(=O)NC2=NCCS2)c(OC)c1	-111% (active)
Cc1ccc(N=C2NC(=O)/C(=C/C=C/c3ccco3)S2)cc1C	-81.5% (active)

SMILES	activity score
Cc1ccc(-c2cc(=O)c3ccc(F)cc3[nH]2)cc1	-68.9% (active)
CC(C)(C)c1ccc(/C=C/C(=O)Nc2ncccn2)cc1	-155% (active)
CCCn1c(C)cc(/C=C(\C#N)C(=O)OCC(=O)Nc2cc(OC)c(OC)c(OC)c2)c1C	-103% (active)
COc1ccc(NC(=O)CS(=O)(=O)c2ccccc2)cc1	-62.5% (active)
c1csc(-c2nc(-c3ccncc3)no2)c1	-153% (active)
CC1(C)CCSC(/C=C/c2ccccc2)=N1	-123% (active)
COc1ccc(-c2nc3n(c2Br)CCC3)cc1	-122% (active)
O=C1c2ccccc2NC(c2ccccc2O)N1NS(=O)(=O)c1ccccc1 (stereo not drawn)	-64.1% (active)
CCc1ccc(-c2cc(C(=O)NN3CCN(C)CC3)c3ccccc3n2)cc1	-112% (active)
COc1cc(/C=C(\C#N)c2nc3ccccc3[nH]2)ccc1O	-152% (active)
COc1ccc(C(=O)c2c3ccc([N+](=O)[O-])cc3[n+]([O-])n2CCCN)cc1	63.1%
Cc1ccc(-c2noc(C3CCCN(C(=O)c4cccc(Cl)c4)C3)n2)o1 (stereo not drawn)	-109% (active)
COC(=O)Cc1csc(/N=C/c2c(O)n(-c3cccc(C(F)(F)F)c3)c(=O)c3ccccc23)n1	81.8%
Cc1ccc(NC(=S)Nc2ncccc2C)c(C)c1	-199% (active)
Cc1cc(Br)ccc1NC(=S)NC1CCCC1	-66.7% (active)
Clc1ccc(Nc2nc(-c3cccs3)cs2)nc1	-244% (active)
Cc1ccc(-c2csc(NC(=O)c3cccs3)n2)cc1	-239% (active)
CC[C@]1(O)C[C@@H]2CN(CCc3c([nH]c4ccccc34)[C@@](C(=O)OC)(c3cc4c(cc3OC)N(C)[C@H]3[C@@](O)(C(=O)OC)[C@H](OC(C)=O)[C@]5(CC)C=CCN6CC[C@]43[C@@H]65)C2)C1	77.2%
CNC(=O)/C(C#N)=C/c1c(F)cccc1Cl	-73.3% (active)
COC(=O)Cc1[nH]n(-c2nc3ccccc3s2)c(=O)c1C(C)=Nc1ccc(OC)cc1	68.9%
C/C(=N\NC(=O)c1ccccc1F)c1ccccn1	83%
O=C(NC(Nc1nc2ccc([N+](=O)[O-])cc2s1)(C(F)(F)F)C(F)(F)F)c1ccccc1	94.1%

SMILES	activity score
C/C(=N\NC(=O)c1cccnc1)c1ccc(-c2ccccc2)cc1	-92.7% (active)
CC1CCCCC1NC(=O)/C(C#N)=C/C=C/c1ccccc1[N+](=O)[O-] (stereo not drawn)	-239% (active)
CCOC(=O)/C(C#N)=C/c1ccc(N2CCCCC2)cc1	-72.9% (active)
CCc1nonc1NC(=O)c1oc2ccc(Cl)cc2c1C	-90.7% (active)
O=C(Nc1ccc(N2CCOCC2)cc1)c1ccc2c(c1)OCO2	-121% (active)
Cn1c(CN2CCOCC2)nc2cc(NC(=O)c3ccc(Cl)cc3)ccc21	-163% (active)
O=C1N=C(N2CCCC2)S/C1=C\c1cccc(Br)c1	-122% (active)
COc1cc(N=Cc2c(O)[nH]c3ccccc23)cc(OC)c1OC	81%
O=C(Nc1ccc2c(c1)OCO2)C1CC(c2c(F)cccc2Cl)=NO1 (stereo not drawn)	-147% (active)
COc1ccc(Nc2ncnc3sc(C)cc23)cc1	-159% (active)
CSc1nc(N(C)NC(=O)c2cccc(C)c2)c2ccccc2n1	114%
CCCC1(C(=O)OC)NC(c2ccco2)C2C(=O)N(C)C(=O)C21 (stereo not drawn)	27.8%
O=C(Nc1ccc2c(c1)OCCO2)c1cnccn1	-68.9% (active)
O=C(CSc1ccc(-c2ccc(-n3cccn3)cc2)nn1)Nc1ccc([N+](=O)[O-])cc1	-99.7% (active)
CCS(=O)(=O)Nc1ccc(C(=O)NCCSc2ccccc2)cc1	-92.6% (active)
Cc1ccc(NC(=O)c2cc3ccccc3o2)cc1	-123% (active)
O=[N+]([O-])c1ccc(O)c(/C=N/Nc2ccccc2[N+](=O)[O-])c1	-63.1% (active)
Cc1cnc(NC(=O)c2ccc(Cl)nc2)s1	-97.1% (active)
C/C(=N\Nc1ncc(Cl)cc1Cl)c1cccs1	-91.6% (active)
Cc1noc(C)c1CCC(=O)N1CCCC(CO)(Cc2ccccc2)C1 (stereo not drawn)	-110% (active)
Nc1c(C(=O)NCc2ccccc2)sc2nc3c(cc12)C(=O)CCC3	-63.1% (active)
COc1ccc(C(CC(=O)c2ccccc2)S(=O)(=O)c2ccccc2)cc1 (stereo not drawn)	-120% (active)

SMILES	activity score
CCCOC1CCCN(C(=O)c2cc(COc3cncc(Cl)c3)on2)C1 (stereo not drawn)	-219% (active)
COc1ccc2nc(Nc3nc4ccc(NC(C)=O)cc4s3)sc2c1	-95.5% (active)
Cc1c(C(=O)OC(C)C)sc(NC(=O)c2cccnc2)c1C#N	-80.1% (active)
COc1cccc(NC(=O)C(=O)c2cn(CC(=O)N3CCOCC3)c3ccccc23)c1	-77.7% (active)
COc1cccc(/C=N/Nc2ccc(Cl)nn2)c1	-168% (active)
Cc1csc(NC(=O)C2=COCCO2)n1	-132% (active)
Cc1ccc(C)c(NC(CC(=O)c2ccccc2)C(=O)OCC(=O)c2cccs2)c1 (stereo not drawn)	-96.3% (active)
CSc1ccc(/C=N/NC(=O)c2cccc(Cl)c2)cc1	-142% (active)
CC(C)c1ccc(NC(=S)NC2CC3C=CC2C3)cc1 (stereo not drawn)	-134% (active)
O=C(c1ccc(F)cc1)n1c(=S)nc2ccccn21	-171% (active)
Cc1cc(N/C=C\C(=O)c2ccc(Cl)c(Cl)c2)no1	-231% (active)
COc1ccc(NC(=S)N2N=CCC2c2ccccc2)cc1 (stereo not drawn)	-137% (active)
c1ccc(-c2ccc(OCCN3CCOCC3)cc2)cc1	-93.6% (active)
NC(=O)c1c(NC(=O)c2ccccc2)sc2c1CCCC2	-148% (active)
O=C(Cn1cc(C(=O)c2cccs2)c2ccccc21)NCc1cccs1	-69.5% (active)
O=C(NC1CCCCCCC1)c1cccs1	-77.8% (active)
Cc1cccc(N2C(=O)C3C(c4ccccc4)OC4(C(=O)c5ccccc5C4=O)C3C2=O)c1 (stereo not drawn)	-66.3% (active)
OCCCN1c2ccccc2Nc2nnc(-c3ccccc3)cc21	-189% (active)
Cc1cc(NC(=O)c2ccccc2C)no1	-104% (active)
CCCC(=O)N1c2ccc(-c3csc(N)n3)cc2CC1C (stereo not drawn)	-192% (active)
COc1ccc(C2=NOC(COC(=O)c3ccc4ccccc4n3)C2)cc1 (stereo not drawn)	-68.4% (active)
COc1ccc(C(=O)NCCSc2ccccc2C)cc1	-113% (active)

SMILES	activity score
COc1cccc(NC(=S)C(C#N)=C2N(C)c3ccccc3N2C)c1	-86.1% (active)
C=C(C)CSc1nnc(-c2ccc(C)cc2)n1N	-99.6% (active)
COc1ccccc1Nc1ncnc2c1oc1ccccc12	-147% (active)
Fc1cccc(Cl)c1CSc1ccc(-c2ccco2)nn1	-172% (active)
Cc1ccc(C2CC(c3cccc(NS(C)(=O)=O)c3)=NN2S(C)(=O)=O)cc1 (stereo not drawn)	-70.6% (active)
COc1ccc(NCCc2ccccn2)cc1	-134% (active)
COc1cccc(/C=N/Nc2ncc(C(F)(F)F)cc2Cl)c1O	76.7%
Brc1ccc(-c2noc(-c3ccccc3)n2)o1	-80.6% (active)
CS(=O)(=O)Nc1ccc(C2=NN(S(C)(=O)=O)C(c3cccs3)C2)cc1 (stereo not drawn)	-69.5% (active)
CCc1ccc(-c2cc(C(=O)NCc3ccco3)c3ccccc3n2)s1	-123% (active)
Cc1c(C(=O)NC2CCCCC2)oc2ccccc12	-82.5% (active)
COc1cccc(/C=C/c2ccc3ccccc3n2)c1OC(C)=O	83.1%
Cc1ccsc1/C=C1\SC(N2CCOCC2)=NC1=O	-73% (active)
CC[C@H]1CN2CCc3cc(OC)c(OC)cc3[C@@H]2C[C@@H]1C[C@H]1NCCc2cc(OC)c(OC)cc21	109%
COc1ccc(NC(=O)CCS(=O)(=O)c2cc3c(cc2Cl)NC(=O)CO3)cc1OC	-91.8% (active)
Cc1cccc(NC(=S)Nc2ccc(Br)cc2)c1	-106% (active)
COc1ccc(/C=N/OCc2ccccc2C#N)c(OC)c1	-182% (active)
Cc1cccc(-n2ncc3c(N4CCc5ccccc54)ncnc32)c1	-164% (active)
CN(C(=O)c1ccccn1)c1nnc(-c2ccccn2)s1	-110% (active)
CN(C)c1ccc(/C=N/NC(=O)c2ccc(Cn3cc(Br)cn3)o2)cc1	-69.3% (active)

— PubChem BioAssay AID1814 (Broad Institute, 2009)
